Measured values taken from PubChem BioAssay (NCI).
Values joined by “and” are separate entries in the source; they are usually repeats but may differ in a detail not shown here. Identical values can stand only once. This is part of a sample that, as a whole, favours compounds with a hit. Of some 83,000 tested, about 20% had one in any assay.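 Interpretation: 100, growth as untreated; towards 0, rising growth inhibition; 0, no net growth; 0 to -100, cell death. Compounds scoring below 10 were considered active.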 A number with no mark means an inactive call. Active and inactive are the calls of the source.

Tested on: MDA-MB-468 breast
Experiment: NCI-60 one-dose screen, 48 h (100 = growth as untreated, 0 = no growth, -100 = all killed)
Settings: 10 µM unless noted

**Q.** With `N#Cc1c(NC(=O)c2ccc(Br)cc2)sc2c1CCCC2` as the compound, how does the growth read?
**A.** Its growth is 19.5%.

**Q.** For `Oc1cc(O)c2c(c1)O[C@H](c1ccc(O)c(O)c1)[C@@H](O)C2`, which growth is on record?
**A.** Its growth is 115%.

**Q.** For `Cc1ccc(NC(=O)Nc2nc3ccccc3s2)cc1NC(=O)Nc1nc2ccccc2s1`, which growth is on record?
**A.** Its growth is 96%.

**Q.** For `C=CCN(CC=C)C(=O)[C@H](CC)[C@@H]1CC[C@@H](C)[C@@H]([C@H](C)[C@@H](O)[C@@H](C)C(=O)[C@H](CC)C2O[C@]3(C=CC(=O)[C@]4(CC[C@@](C)([C@H]5CC[C@](O)(CC)[C@H](C)O5)O4)O3)[C@H](C)C[C@@H]2C)O1` (stereo not given in full), which growth is on record?
**A.** Its growth is -17.4% (active).

**Q.** How did the growth turn out when `COc1cccc(-c2nc3sccn3c2-c2ccnc(NCCNS(=O)(=O)c3c(Cl)cccc3Cl)c2)c1` was run?
**A.** The growth was 56.8%.

**Q.** For `O=C(Nc1ccncc1)C(=O)c1cn(S(=O)(=O)c2ccccc2F)c2ccccc12`, which growth is on record?
**A.** The growth was 16.4%.

**Q.** With `COc1nc2c(c(=O)n1C)CN(c1ccccc1)C(=O)C(C)N2` (stereo not given) as the compound, how does the growth read?
**A.** The growth was 86.3%.

**Q.** How did the growth turn out when `O=c1nc(Nc2nc3ccccc3s2)[nH]c(=O)c2ccccc12` was run?
**A.** The growth was 99.4%.

**Q.** With `CC(C)(C(=O)c1cccnc1)c1cccnc1` as the compound, how does the growth read?
**A.** The growth was 96.4% and 96.1%.

**Q.** For `COc1cc(NC(=O)Nc2cccc(-c3cc(=O)c4c(OC)c(OC)c(OC)cc4o3)c2)cc(OC)c1OC`, which growth is on record?
**A.** The growth was 40.4%.

**Q.** Which growth does the source give for `[2H]c1nc(Nc2ncc(F)c(-c3cc(F)c4nc(C)n(C(C)C)c4c3)n2)c([2H])c([2H])c1CN1CCN(C([2H])([2H])C([2H])([2H])[2H])CC1` here?
**A.** Its growth is 103%.

**Q.** `CCCCCCCCn1ccc2cc(NC(=O)CN3CCN(c4nc(C)cc(Cl)n4)CC3)ccc21` was tested. Which growth did it give?
**A.** The growth was 92.8%.

**Q.** `CN(CCc1ccccc1)C(=S)N(C(=O)c1ccc([N+](=O)[O-])cc1)c1ccc(Cl)cc1` was tested. Which growth did it give?
**A.** Its growth is 37.4%.

**Q.** `CCCCCCCCCCCCCCCCCCOP(=O)([O-])OC1CC[N+](C)(C)CC1` was tested. Which growth did it give?
**A.** The growth was 0% (active).

**Q.** With `CCOC(=O)c1cc(C(=O)OCC)c(C)nc1C` as the compound, how does the growth read?
**A.** Its growth is 109%.

**Q.** With `COc1cc(C2C=C(C)N=C3SC(C)=NN32)cc(OC)c1OC` (stereo not given) as the compound, how does the growth read?
**A.** The growth was 106%.

**Q.** With `CN(C)c1ccc(/C=C/C(=O)c2ccccc2)cc1` as the compound, how does the growth read?
**A.** Its growth is 90.3%.

**Q.** Which growth does the source give for `COC(=O)C(=[N+]=[N-])C(=O)c1ccc([N+](=O)[O-])o1` here?
**A.** Its growth is 81.7%.

**Q.** Which growth does the source give for `COc1cc(N2C(=O)[C@H](O)C2c2ccc(SC)cc2)cc(OC)c1OC` (stereo not given in full) here?
**A.** Its growth is 3.3% (active).

**Q.** For `C#CCN(Cc1ccc2nc(N)[nH]c(=O)c2c1)c1ccc(C(=O)NC(CCC(=O)O)C(=O)O)cc1` (stereo not given), which growth is on record?
**A.** Its growth is 37.7%.

**Q.** With `Cc1ccc(S(=O)(=O)n2cc(CNc3ccc(N4CCOCC4=O)cc3)c3ccccc32)cc1` as the compound, how does the growth read?
**A.** The growth was -9.46% (active).

**Q.** How did the growth turn out when `COc1cc(-c2nc(SCCC(C)C)nc(NNC(=O)c3ccncc3)c2C#N)cc(OC)c1OC` was run?
**A.** Its growth is 77.7%.

**Q.** With `CC(C)[C@H]1COC(=O)N1[C@@H]1C(=O)N([C@@H](CCC(=O)N2CCN(C3CCCC3)CC2)C(=O)N[C@@H]2CCCc3ccccc32)[C@@H]1/C=C/c1cccc(Cl)c1` as the compound, how does the growth read?
**A.** Its growth is -11.4% (active).

**Q.** With `Nc1nc(Nc2ccccc2SSc2ccccc2Nc2nc(N)nc(C(Cl)(Cl)Cl)n2)nc(C(Cl)(Cl)Cl)n1` as the compound, how does the growth read?
**A.** The growth was 86.6%.

**Q.** `C[C@]12CC[C@@H]3c4cc(OC(F)F)c(OS(N)(=O)=O)cc4CC[C@H]3[C@@H]1CC[C@@H]2OS(N)(=O)=O` was tested. Which growth did it give?
**A.** The growth was 11.9%.

**Q.** For `Cc1ccc(C(NC(=O)c2ccccc2)c2ccc3cccnc3c2O)cc1` (stereo not given), which growth is on record?
**A.** Its growth is -26.6% (active).

**Q.** How did the growth turn out when `O=[N+]([O-])c1ccc(NC(c2ccccc2)c2ccc3cccnc3c2O)cc1` (stereo not given) was run?
**A.** Its growth is -28.9% (active).

**Q.** For `COc1cc(-c2c3sc(=O)[nH]c3nc3c2c(=O)[nH]n3C(C)C)cc2c1OCO2`, which growth is on record?
**A.** Its growth is 92.3%.

**Q.** With `COc1cc(NCc2cn(-c3ccc(C(=O)O)cc3)nc2-c2ccc(C(=O)O)cc2)cc(OC)c1OC` as the compound, how does the growth read?
**A.** The growth was 102%.

**Q.** `OC(c1cc2c(Cl)cc(Cl)cc2c2cc(C(F)(F)F)ccc12)C1CCCCN1` (stereo not given) was tested. Which growth did it give?
**A.** Its growth is -89.1% (active).

**Q.** For `O=S(=O)(Nc1ccccc1Cl)c1ccc(-c2cnc(C3CC3)o2)cc1`, which growth is on record?
**A.** The growth was 6.43% (active).

**Q.** For `Cc1ccc(-c2csc(NC(=O)c3ccccc3CN3C(=O)c4ccccc4C3=O)n2)cc1`, which growth is on record?
**A.** Its growth is 92.1%.

**Q.** `COc1ccc(C(=O)/C=C/c2cn(Cc3ccc(Cl)cc3)c3ccccc23)cc1` was tested. Which growth did it give?
**A.** The growth was -28.2% (active).

**Q.** Which growth does the source give for `CC12CC(C#N)CCC1O2` (stereo not given) here?
**A.** Its growth is 111%.

**Q.** `CN1CCN(c2ccc(C(=O)/C=C/c3ccc(Cl)c(C(F)(F)F)c3)cc2)CC1` was tested. Which growth did it give?
**A.** Its growth is 18.4%.
